This note sets out measurements from PubChem BioAssay (NCATS).

Inconclusive results are not listed. Entries that show only a call come without a potency. Active and inactive are the calls of the source. Calls come from the whole dose curve; as a rule, active = well fitted inhibition curve with a large enough effect; inconclusive = small, poorly fitted or top-dose-only effect; inactive = no such curve, though single readings can be large or run the other way.

Chain of Rap guanine nucleotide exchange factor 3 (Homo sapiens) (O95398 whole entry, looked up): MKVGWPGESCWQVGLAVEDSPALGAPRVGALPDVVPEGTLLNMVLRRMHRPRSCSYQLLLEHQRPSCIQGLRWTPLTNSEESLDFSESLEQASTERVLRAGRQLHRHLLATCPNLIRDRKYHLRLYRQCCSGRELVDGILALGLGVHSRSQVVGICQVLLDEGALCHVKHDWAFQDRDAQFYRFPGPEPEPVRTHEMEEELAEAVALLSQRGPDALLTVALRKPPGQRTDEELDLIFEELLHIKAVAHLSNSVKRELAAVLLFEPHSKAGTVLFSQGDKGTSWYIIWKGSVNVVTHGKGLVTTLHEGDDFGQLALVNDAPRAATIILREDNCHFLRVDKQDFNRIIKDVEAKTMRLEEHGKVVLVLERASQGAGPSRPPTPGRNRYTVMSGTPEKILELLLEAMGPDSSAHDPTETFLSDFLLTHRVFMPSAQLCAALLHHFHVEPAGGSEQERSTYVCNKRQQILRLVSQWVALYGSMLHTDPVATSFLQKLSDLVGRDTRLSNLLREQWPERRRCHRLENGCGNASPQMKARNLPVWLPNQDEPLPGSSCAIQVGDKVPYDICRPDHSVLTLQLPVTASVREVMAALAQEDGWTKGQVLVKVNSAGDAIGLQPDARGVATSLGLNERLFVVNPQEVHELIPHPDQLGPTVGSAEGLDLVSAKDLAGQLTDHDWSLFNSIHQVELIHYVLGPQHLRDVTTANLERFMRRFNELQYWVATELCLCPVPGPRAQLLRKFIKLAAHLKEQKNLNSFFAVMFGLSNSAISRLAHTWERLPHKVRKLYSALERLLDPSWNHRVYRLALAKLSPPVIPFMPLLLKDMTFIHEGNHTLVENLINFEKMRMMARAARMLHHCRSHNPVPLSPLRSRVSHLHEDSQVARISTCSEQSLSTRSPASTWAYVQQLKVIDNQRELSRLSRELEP

The target in the experiment is Rap guanine nucleotide exchange factor 3 (Homo sapiens) (UniProt O95398). The experiment is described as follows: Counterscreen qHTS for antagonist of cAMP-regulated guanine nucleotide exchange factor 3 (EPAC1) (AID 1645888).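 Note: fluorescence loss as bound BODIPY-GDP is released from Rap1B.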 The note with it: Rap1B-BODIPY-GDP nucleotide exchange, fluorescence; series mostly up to 154 µM. In a few lines:
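Rap1B-BODIPY-GDP 250 nM + GDP 50 uM; cpds 7-pt, final 9.74 nM–152 uM (activator mode) or from 7.32 nM upwards (inhibitor mode); RT; FI 480/540 nm at 5 and 30 min, then ± cAMP, reread.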
Turning to `COc1ccc(OC)c(/C=C2\SC(=S)N(Cc3cccnc3)C2=O)c1`, the activity change, negative = inhibition is -3.11% [at 30.8 µM] (inactive). `COC(=O)c1cc2oc(C)cc2n1Cc1cc(C)ccc1C`: the Potency result was “inactive”. For the molecule `O=C(OCCN1C(=O)c2cccc3c(N4CCOCC4)ccc(c23)C1=O)c1ccccc1Cl`, the activity change, negative = inhibition is 1.86% [at 30.8 µM] (inactive).

Consider `COc1ccc(OC)c(/C=C/c2nc3ccccc3[nH]c2=O)c1`, for which the Potency entry was “inactive”. For the molecule `O=S1(=O)NC(c2ccccc2)CC(CC2CCCCC2)O1` (stereo not given), the activity change, negative = inhibition was -0.437% [at 30.8 µM] (inactive).

As for `Cc1ccc2nc(/C(C#N)=C\c3ccc(N4CCOCC4)o3)[nH]c2c1`, the activity change, negative = inhibition is 15.8% [at 30.8 µM] (inactive). With `COC(=O)C1=CN(C(C)c2ccccc2)C=C(C(=O)OC)C1c1cc(OC)c(OC)c(OC)c1` (stereo not given), the Potency result is “inactive”. Same read-out and setting: in the case of `COc1ccc(/C(O)=C/c2nc3ccccc3n(-c3ccccc3)c2=O)cc1` it was “inactive”; in that of `CCN(C(=O)CN1CCN(c2ccccc2O)CC1)c1c(N)n(Cc2ccccc2)c(=O)[nH]c1=O`, “inactive”; in that of `Cc1ccc(NC(=O)c2sc3nc(-c4cc5ccccc5oc4=O)[nH]c(=O)c3c2C)c(C)c1`, “inactive”. As for `CN(C)c1ccc(C(=O)/C=C/c2ccc(Br)cc2)cc1`, the Potency result is “inactive”. On the same count and under the same terms, as for `CCOc1ccccc1Oc1nc(C)nc2c1oc1ccccc12`, the entry is “inactive”.

As to `COc1cc2c(c(OC)c1OC)C(c1ccc(C)cc1)CC(=O)O2` (stereo not given), the activity change, negative = inhibition was 6.91% [at 30.8 µM] (inactive).

For `CN1CCc2c(sc(NC(=O)CSc3ccccc3)c2-c2nc3ccccc3s2)C1`, the Potency result is “inactive”.

Take `CN(C)c1ccc(/C=C/C(=O)c2cccc(Br)c2)cc1`: the activity change, negative = inhibition is 21.2% [at 30.8 µM] (inactive).
